# Only some compounds are listed: those with a hit (about 3.2% of all), similar ones and a draw of the others.
# Tau fibril FP = inhibitors of human tau fibril formation; P10636; K18 P301L tau heparin fibrillization, Alexa594 FP, 6 h; Potency, µM (titrated, usually from 57.7 µM), without a hit: top-dose activity, negative = inhibition, most hits filed as inhibitors; 280,000 tested, 0.39% active; AID 1468; also: potency is read from the fitted curve at half-maximal effect; % is scaled to controls: 0 for no effect and ±100 for the full control effect; nearly all actives have a fitted effect of over 55% in size
# Target sequence (P10636 561-689 P618L limits assumed): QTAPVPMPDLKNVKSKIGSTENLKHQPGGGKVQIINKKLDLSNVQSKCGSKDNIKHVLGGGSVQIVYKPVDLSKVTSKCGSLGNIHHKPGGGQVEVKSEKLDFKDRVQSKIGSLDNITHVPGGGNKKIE
#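 Recombinant K18 P301L […], labeled with Alexa 594 at 0.24 uM over 15 uM unlabeled; heparin inducer 20 uM final; 37 C, 6 hr; FP endpoint.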
# CBFb RUNX1 block = CBF-beta/RUNX1 interaction disruption | Q01196+Q13951 | AlphaScreen CBFb-His/RUNX1-biotin binding, biochemical | Potency, µM (titrated, usually from 59.8 µM), for inactives: top-dose activity, negative = inhibition, most hits filed as inhibitors | 230,000 tested, under 10 active | AID 1477; also: % of control where 0% means no effect
# Target sequence (Q01196 whole entry, looked up): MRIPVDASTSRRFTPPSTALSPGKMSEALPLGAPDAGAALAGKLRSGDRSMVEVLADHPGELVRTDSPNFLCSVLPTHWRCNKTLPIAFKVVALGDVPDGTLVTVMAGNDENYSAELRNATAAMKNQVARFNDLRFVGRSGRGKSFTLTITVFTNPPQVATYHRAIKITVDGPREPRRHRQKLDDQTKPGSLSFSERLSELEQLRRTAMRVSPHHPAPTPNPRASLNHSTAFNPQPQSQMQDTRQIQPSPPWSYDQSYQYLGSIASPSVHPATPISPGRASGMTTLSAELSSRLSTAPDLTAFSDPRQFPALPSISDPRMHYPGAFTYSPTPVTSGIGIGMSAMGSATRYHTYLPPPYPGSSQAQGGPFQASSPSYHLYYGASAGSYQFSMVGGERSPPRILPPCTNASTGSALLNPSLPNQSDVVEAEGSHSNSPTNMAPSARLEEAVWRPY
# Target sequence (Q13951 whole entry, looked up): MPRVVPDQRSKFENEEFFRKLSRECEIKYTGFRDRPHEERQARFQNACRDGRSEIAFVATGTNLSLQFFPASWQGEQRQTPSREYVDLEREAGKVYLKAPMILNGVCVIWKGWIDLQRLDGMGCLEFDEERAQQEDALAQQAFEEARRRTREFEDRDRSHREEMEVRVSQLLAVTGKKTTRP
#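 CBFb-His/RUNX1-biotin, 30 nM each, preincubated 20 min RT; compound 15 min RT; Ni + streptavidin beads 50 ng each, 90 min RT; AlphaScreen read.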
# Tau fibril ThT = tau fibrillization inhibition (ThT binding); P10636; recombinant tau K18 P301L, heparin-induced fibrillization, ThT fluorescence; Potency, µM (series often up to 57.4 µM), without a hit: at the top dose activity, negative = inhibition, most hits filed as inhibitors; 270,000 tested, 2.1% active; AID 1460; also: potency is read from the fitted curve at half-maximal effect; % is scaled to controls: 0 for no effect and ±100 for the full control effect; nearly all actives have a fitted effect of over 55% in size
#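 Using a mix of unlabeled (15 uM) and Alexa 594-labeled (0.24 uM) tau K18 P301L, heparin-triggered fibrillization over 6 hr at 37 C was scored by ThT fluorescence.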
# Tau fluor cs = counter-screen for tau fibril formation inhibitors; 280,000 tested, 0.93% active; Potency, µM (series often up to 57.7 µM), without a hit: at the highest dose activity change, negative = decrease; tau K18 P301L Alexa594 fluorescence, heparin fibrillization; AID 1463; also: potency is read from the fitted curve at half-maximal effect; % is scaled to controls: 0 for no effect and ±100 for the full control effect; nearly all actives have a fitted effect of over 55% in size
#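 Human tau K18 P301L (15 uM unlabeled, 0.24 uM Alexa 594-labeled) in 100 mM sodium acetate pH 7 with 20 uM heparin, 6 hr at 37 C. ThT 30 uM added, 1 hr ambient; Alexa 594 FP and total fluorescence read at 555/632 nm.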
# KDM4E inh = inhibitors of human JMJD2E histone demethylase; B2RXH2; JMJD2E catalytic domain, FDH-coupled NADH fluorescence (FDH is formaldehyde dehydrogenase); Potency, µM (series often up to 57.1 µM), without a hit: at the highest dose activity change, negative = inhibition, hits mostly inhibitors; 230,000 tested, 1.6% active; AID 2147; active = well fitted inhibition curve with a large enough effect, not every such curve was filed as active; inconclusive = small, poorly fitted or top-dose-only effect, or another doubt; inactive = no such curve, though single readings can be large or run the other way;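 also: potency is read from the fitted curve at half-maximal effect; 0% = wells with enzyme and -100% = buffer wells without enzyme; nearly all actives have a fitted effect of over 50% in size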
# Lamin A splicing = changes lamin A minigene splicing in HeLa cells; HeLa LMNA splicing GFP/RFP minigene ratio, 48 h; Potency, µM (titrated, usually from 46.1 µM), for the others: at the top dose ratio change, negative = inhibition, most hits filed as inhibitors; 200,000 tested, 0.01% active; active = well fitted inhibition curve with a large enough effect in the signal ratio, with a control signal flat, not every such curve was filed as active; inconclusive = small, poorly fitted or top-dose-only effect, or effect the other way, or a change in a side signal; the % refers to the signal ratio; also: potency is read from the fitted curve at half-maximal effect; % is scaled to controls: 0 for no effect and ±100 for the full control effect
#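 S3 HeLa stable clones carrying a lamin A-EGFP splicing minigene plus DsRed2 were seeded at 600 cells/well in Opti-MEM with 2% FBS, pin-dosed and incubated 48 h at 37°C. Acumen cytometry (488 nm) gave the GFP/RFP total-intensity ratio.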
# * = called active by the depositor; u = inconclusive; x = no result given; ! = not active in a repeat; [ ] = another dose, or the depositor's remark. Unless noted, calls follow the shape of the dose curve; as a rule, active = well fitted curve in the direction sought with a large enough effect; inconclusive = small, poorly fitted or top-dose-only effect, or another doubt; inactive = no such curve, though single readings can be large; an effect the other way counts as inactive or inconclusive.
SMILES,Tau fibril FP,CBFb RUNX1 block,Tau fibril ThT,Tau fluor cs,KDM4E inh,Lamin A splicing
CCOc1ccc(CCNC(=O)Cn2ncc3c(=O)oc4ccc(C)cc4c32)cc1,u,x,u,-22.9%,x,x
COc1ccc(CNC(=O)CSc2ncc(S(=O)(=O)c3ccc(Br)cc3)c(=O)[nH]2)cc1,4.3%,x,-6.1%,-4.2%,x,x
CC12CCC(C(=O)N/N=C/c3ccc(O)cc3O)(OC1=O)C2(C)C (centres undefined),-3.0%,-16.4%,-12.8%,-17.1%,25.1µM*,x
COc1ccc(C)cc1Nc1nc(N)c2cc(OC)c(OC)cc2n1,u,x,-5.4%,20µM*[quencher],x,x
Cc1cc(C)c2c(n1)sc1c(=O)n(-c3cc(Cl)ccc3C)nnc12,0.2%,x,1.4%,4.1%,x,x
Cc1sc2c3ccsc3ccc2[n+]1C,20µM*,-11.5%,25.1µM*,-21.5%,25.1µM*,x
CNC1C(O)C(O[C@H]2C(O)[C@@H](OC3OC(CN)=CCC3N)[C@H](N)C[C@@H]2N)OC[C@]1(C)O (some centres undefined),-1.1%,25.2%,4.5%,-0.8%,1.0%,x
COc1ccc(OC)c(CCNC(=O)c2ccc3[nH]c(C)c(C)c3c2)c1,16.8%,x,u,u,x,x
CCOc1ccccc1NC(=O)Nc1ccc2nc(N3CCN(C)CC3)cc(C)c2c1,5.5%,x,14.1µM*,10µM*[quencher],x,u
CCOc1cc(-c2nc(-c3ccccc3)c(-c3cc([N+](=O)[O-])ccc3C)[nH]2)ccc1O,13.3%,u,u,11.2µM*[quencher],-1.8%,u
Cc1ccc(CNc2nc3ccc(C)cc3n3nnnc23)cc1,-4.2%,x,2.1%,-3.1%,x,x
O=C(Oc1ccc(/C=N/Nc2ccccc2)cc1)c1ccccc1,6.8%,-3.0%,u,u,u,10.1%
O=C(NCc1ccccc1)[C@]1(C(F)(F)F)C[C@H](CCCO)CCCO1,x,4.6%,x,x,x,x
Cc1nc(C)c(C(=O)N/N=C/c2c[nH]c3ccccc23)s1,11.4%,-7.4%,u,-20.2%,u,-10.5%
Cc1ccc(S(=O)(=O)N/N=C/c2ccccc2O)cc1[N+](=O)[O-],2.7%,-6.6%,-0.3%,-4.0%,-10.1%,-26.8%[46 µM]
O=c1[nH]c(=O)c2nnc(N/N=C/c3ccccc3F)nc2[nH]1,1.4%,10.7%,x,-0.7%,0.9%,x
COc1ccc(NC(=O)/C(C#N)=C\c2ccc(OCc3ccc(C(=O)O)cc3)c(OC)c2)cc1,-16.4%,-16.2%,3.98µM*,-20.7%,u,x
CCCCn1c(/N=C/c2c[nH]c3ccccc23)nc2ccccc21,u,-12.8%,-3.9%,22.4µM*[quencher],0.3%,5.8%
CCOc1cc(CNc2ccc(S(N)(=O)=O)cc2)cc(Cl)c1OC,-11.6%,-0.4%,-2.0%,-14.4%,-0.2%,u
CCc1nn2c(=O)cc(COC(=O)c3ccc(NC(=O)c4cccs4)cc3)nc2s1,6.1%,x,6.0%,11.3%,x,10.8%[46 µM]
Oc1cccc(Nc2ccccc2)c1,x,3.8%[21.7 µM],x,x,x,x
CCOC(=O)c1c(/N=C/c2cccc([N+](=O)[O-])c2O)sc2c1CCC2,-6.7%,-15.5%,15.8µM*,-26.9%,-13.0%,x
CC(=O)c1cccc(N=Nc2c(C)[nH]c3ccccc23)c1,-10.1%,-2.7%,10µM*,14.1µM*[quencher],1.5%,-9.0%
CCN(c1ccc(Cl)cc1)S(=O)(=O)c1nnc(NC(=O)C2CCCCC2)s1,-5.9%,x,u,-17.9%,x,u
O=C(Nc1ccc(F)cc1)c1cccnc1NCCc1ccccc1,12.6µM*,11.5%,-4.0%,u,u,-4.9%
SMILES,Tau fibril FP,CBFb RUNX1 block,Tau fibril ThT,Tau fluor cs,KDM4E inh,Lamin A splicing
COc1cccc(/C=N/NC(=O)CCn2c3ccccc3c3ccccc32)c1,u,1.6%,3.2%,-17.7%,u,-1.9%
COc1ccccc1CNC(=O)C1CCCN(c2nn3cc(-c4ccc(F)cc4)nc3s2)C1 (centres undefined),-5.1%,x,u,-14.9%,x,6.6%[46 µM]
COc1cc(/C=C(\C#N)c2nc3ccccc3[nH]2)cc(Br)c1OCc1ccc(F)cc1,u,2.9%,u,u,u,1.7%
C=CCn1c(N)c(C(=O)Nc2cccc(C)c2)c2nc3ccccc3nc21,u,26.0%,u,11.2µM*[quencher],u,5.3%
O=C(Cn1cnc([N+](=O)[O-])c1)Nc1cc(Oc2ccc(Cl)cc2Cl)cc([N+](=O)[O-])c1,u,-16.9%,u,4.47µM*[quencher],2.8%,u
COc1ccc(C2=Nn3c(nnc3-c3ccc(OC)c(OC)c3)SC2)cc1OC,x,22.0%,x,x,x,x
COc1ccc(/C=N\Nc2ccc([N+](=O)[O-])cc2)c(C(=O)O)c1OC,5.9%,-4.4%,12.6µM*,-18.0%,-5.8%,x
CN1CCc2c(sc(/N=C/c3cccs3)c2C(N)=O)C1,u,-1.8%,14.1µM*,-12.5%,u,-5.8%
O=C(O)c1cc(-c2ccco2)nc2ccc(Br)cc12,u,-12.9%,15.8µM*!,u,u,u
CC(C)NC(=O)Cn1nnc(-c2ccc(Cl)cc2)n1,u,0.8%,25.1µM*,u,-16.5%,-2.1%
CC(C)(C)c1ccc(C(=O)NCC(=O)OCc2cc(=O)n3nc(C4CC4)sc3n2)cc1,1.5%,x,-12.8%,6.0%,x,-14.6%[46 µM]
Cc1cccc(Cn2c(=O)n(CC3CCC(C(=O)NC(C)C)CC3)c(=O)c3sccc32)c1 (centres undefined),4.0%,x,7.2%,8.3%,x,19.4%[46 µM]
CN1/C(=C\C(=O)Nc2ccc(Cl)cc2)C(C)(C)c2ccccc21,9.7%,-9.8%,u,12.6µM*[quencher],-13.4%,u
N#CC1=C(SCC(=O)c2ccccc2)NC2=C(C(=O)CCC2)C1c1ccco1 (centres undefined),31.6µM*,2.9%,12.6µM*,-26.8%,u,6.0%
COc1ccc(-c2oc3c(CC=C(C)C)c(O[C@@H]4O[C@H](CO)[C@@H](O)[C@H](O)[C@H]4O)cc(O)c3c(=O)c2O[C@@H]2O[C@@H](C)[C@H](O)[C@@H](O)[C@H]2O)cc1,2.9%,-2.1%,-10.2%,-5.7%,-20.1%,x
COc1cc2ncnc(Nc3ccc(F)c(Cl)c3)c2cc1OCCCN1CCOCC1,39.8µM*,-7.7%,u,u,x,u
CC(C)(C)c1ccc(C(=O)CCCSC2=C(C#N)C(c3ccco3)C3=C(CCCC3=O)N2)cc1 (centres undefined),-15.8%,-5.1%,-15.4%,-13.9%,-2.2%,u
Cc1ccc2c(c1)c1c(c(=O)n(Cc3ccccc3)c(=O)n1Cc1ccccc1F)n2C,-9.9%,x,-11.7%,-17.4%,x,x
CC1=C(C(=O)Nc2ccc(C)cc2C)C(c2cccs2)n2nc(SCc3ccc(Cl)cc3)nc2N1 (centres undefined),-4.5%,x,-5.3%,-2.8%,x,x
CCOC(=O)c1c(C)n(-c2ccc(C)cc2)c2ccc(OCC(O)CNCC3CCCO3)cc12 (centres undefined),16.2%,-2.8%,u,-8.5%,28.2µM*,x
O=[N+]([O-])c1cc(-c2cnc3ccccc3n2)ccc1Cl,-3.6%,0.6%,u,-22.3%,-2.3%,-1.8%[46 µM]
Cc1cc(=O)[nH]c(N/N=C/C2=C(N3CCOCC3)C(=C\c3ccc(Cl)cc3)/CC2)n1,2.4%,-3.5%,22.4µM*,-14.2%,28.2µM*,-7.6%
COc1cc(/C=C2/CCc3ccccc3C2=O)cc(OC)c1OC,-4.2%,-5.4%,u,-13.8%,1.0%,u
CCCn1c(/N=C/c2c[nH]c3ccccc23)nc2ccccc21,u,-5.7%,-6.6%,u,-1.0%,2.1%
Cc1ccc(C=C2C(=O)c3ccccc3C2=O)o1,u,u,8.91µM*,3.6%,-1.4%,-2.2%

# Screening data as filed in PubChem.
